Measurements: PubChem BioAssay (NCATS)
Results filed as inconclusive are left out. Active and inactive are the calls of the source. Calls come from the whole dose curve; as a rule, active = well fitted curve in the direction sought with a large enough effect; inconclusive = small, poorly fitted or top-dose-only effect, or another doubt; inactive = no such curve, though single readings can be large; an effect the other way counts as inactive or inconclusive.

Experiments:
[1] = qHTS of pediatric cancer cell lines to identify multiple opportunities for drug repurposing: Confirmatory screen for SJ-GBM2 cells (AID 1347116); note: nearly all actives have a fitted effect of over 60% in size; note: potency is the fitted concentration of half-maximal effect
Summary of the method: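 Viability measured as metabolically active cells via CellTiter-Glo luminescence following 48 hours of compound exposure, 11-point dilutions in confirmatory testing. 500-1,000 cells/well plated 5 hours before dosing; controls were DMSO and 2.3 µM bortezomib.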

[2] = qHTS of pediatric cancer cell lines to identify multiple opportunities for drug repurposing: Confirmatory screen for BT-37 cells (AID 1347117); note: nearly all actives have a fitted effect of over 55% in size; note: potency is the fitted concentration of half-maximal effect
Summary of the method: (§1)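 Cells (500-1,000/well) in growth media were settled 5 h at 37 degrees C, then given compounds for 48 h. Viability was read as CellTiter-Glo luminescence. Primary runs used MIPE at 11 points (0.78 nM-46 µM) and NPC at 8 points (0.59 nM-46 µM); follow-ups used 11 points.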

[3] = qHTS of pediatric cancer cell lines to identify multiple opportunities for drug repurposing: Confirmatory screen for control Hh wild type fibroblast cells (AID 1347121); note: nearly all actives have a fitted effect of over 70% in size
Summary of the method: as §1

[4] = qHTS of pediatric cancer cell lines to identify multiple opportunities for drug repurposing: Confirmatory screen for Rh41 cells (AID 1347123);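 note: 48 h compound exposure; nearly all actives have a fitted effect of over 60% in size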; note: potency is the fitted concentration of half-maximal effect
Summary of the method: as §1

[5] = qHTS of pediatric cancer cell lines to identify multiple opportunities for drug repurposing: Confirmatory screen for Rh18 cells (AID 1347125); note: nearly all actives have a fitted effect of over 55% in size; note: potency is the fitted concentration of half-maximal effect
Summary of the method: as §1

[6] = qHTS of pediatric cancer cell lines to identify multiple opportunities for drug repurposing: Confirmatory screen for Rh30 cells (AID 1347126); note: nearly all actives have a fitted effect of over 55% in size; note: potency is the fitted concentration of half-maximal effect
Summary of the method: as §1

[7] = qHTS of pediatric cancer cell lines to identify multiple opportunities for drug repurposing: Confirmatory screen for Saos-2 cells (AID 1347127); note: nearly all actives have a fitted effect of over 60% in size; note: potency is the fitted concentration of half-maximal effect
Summary of the method: as §1

[8] = qHTS of pediatric cancer cell lines to identify multiple opportunities for drug repurposing: Confirmatory screen for OHS-50 cells (AID 1347128);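 note: compound exposure lasted 48 h at 37 degrees C; nearly all actives have a fitted effect of over 55% in size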; note: potency is the fitted concentration of half-maximal effect
Summary of the method: as §1

[9] = qHTS of pediatric cancer cell lines to identify multiple opportunities for drug repurposing: Confirmatory screen for SK-N-SH cells (AID 1347129);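 note: cells exposed to compound for 48 h before viability read; nearly all actives have a fitted effect of over 60% in size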; note: potency is the fitted concentration of half-maximal effect
Summary of the method: as §1

[10] = tested on: Zika virus NS2B-NS3 protease; assay: Primary screen GU AMC qHTS for Zika virus inhibitors (AID 1347154); note: nearly all actives have a fitted effect of over 70% in size
Summary of the method: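 Unlinked Zika NS2B hydrophilic domain/NS3 protease domain noncovalent complex (25 nM final) in 10 mM Tris-HCl pH 8.0, 0.01% Tween 20, with AMC peptide substrate. Fluorescence (ex 340, em 450 nm) change over 15 min, room temperature; percent inhibition fitted to 4-parameter Hill equation.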

[11] = qHTS of pediatric cancer cell lines to identify multiple opportunities for drug repurposing: Confirmatory screen for TC32 cells (AID 1347118);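 note: potency is the fitted concentration of half-maximal effect; cells exposed to compound for 48 h before the read; nearly all actives have a fitted effect of over 65% in size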
Summary of the method: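 Measured quantity: luminescence from CellTiter-Glo, reflecting metabolically active TC32 cells following 48 h of compound. Curves came straight from multi-point titrations, with 8 or 11 points in primary and 11 in confirmatory screening.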

[12] = qHTS of pediatric cancer cell lines to identify multiple opportunities for drug repurposing: Confirmatory screen for U-2 OS cells (AID 1347122); note: nearly all actives have a fitted effect of over 65% in size; note: potency is the fitted concentration of half-maximal effect
Summary of the method: as §1

[13] = qHTS of pediatric cancer cell lines to identify multiple opportunities for drug repurposing: Confirmatory screen for MG 63 (6-TG R) cells (AID 1347119); note: nearly all actives have a fitted effect of over 55% in size; note: potency is the fitted concentration of half-maximal effect
Summary of the method: as §1

[14] = tested on: Zika virus NS2B-NS3 protease (unlinked complex); assay: Confirmatory screen GU AMC qHTS for Zika virus inhibitors (AID 1347153); note: nearly all actives have a fitted effect of over 70% in size
Summary of the method: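 Unlinked enzyme 25 nM, Tris pH 8.0/0.01% Tween 20; cpd 15 min RT, dark; + AMC substrate 10 µM (Km 18.3 µM); 340/450 nm read at t0 and 15 min; % inhibition → 4-param fit.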

[15] = qHTS of pediatric cancer cell lines to identify multiple opportunities for drug repurposing: Confirmatory screen for RD cells (AID 1347124);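 note: cells exposed to compound for 48 h before viability readout; nearly all actives have a fitted effect of over 65% in size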
Summary of the method: as §1

In the case of COc1ccc(-n2nc(C(N)=O)c3c2C(=O)N(c2ccc(N4CCCCC4=O)cc2)CC3)cc1, the Potency [1] is reported as 2.33 µM (active), the Potency [2] is reported as “inactive” and the Potency [3] is reported as “inactive”. The Potency [4] was 0.233 µM (active), the Potency [5] was “inactive” and the Potency [6] was 0.147 µM (active). The Potency [7] was “inactive”, the Potency [8] was “inactive” and the Potency [9] was “inactive”. The Potency [10] was “inactive”.

With Cn1c(=O)n(-c2ccc(C(C)(C)C#N)cc2)c2c3cc(-c4cnc5ccccc5c4)ccc3ncc21 the Potency [1] was 3.29 µM (active), the Potency [2] was 1.17 µM (active) and the Potency [11] was 0.827 µM (active). For the same compound, the Potency [12] was 2.93 µM (active), the Potency [4] was 2.33 µM (active) and the Potency [6] was 2.33 µM (active). The Potency [8] was 5.85 µM (active) and the Potency [10] was “inactive”.

In the case of CN(C)Cc1c(C(=O)NCCOc2ccc(C(=O)NO)cc2)oc2ccccc12, the Potency [1] is reported as 1.47 µM (active), the Potency [2] is reported as 1.17 µM (active) and the Potency [11] is reported as 0.737 µM (active). For the same compound, the Potency [12] was 0.657 µM (active), the Potency [4] was 0.293 µM (active) and the Potency [5] was 0.827 µM (active). For the same compound, the Potency [6] was 1.65 µM (active), the Potency [7] was 1.47 µM (active) and the Potency [8] was 1.65 µM (active). The Potency [9] was 3.72 µM (active) and the Potency [10] was “inactive”.

In the case of Nc1ccccc1NC(=O)c1ccc(CNC(=O)OCc2cccnc2)cc1, the Potency [1] is reported as 13.5 µM (active), the Potency [2] is reported as 3.02 µM (active) and the Potency [11] is reported as 3.02 µM (active). For the same compound, the Potency [12] was 0.135 µM (active), the Potency [4] was 2.4 µM (active) and the Potency [5] was 7.59 µM (active). For the same compound, the Potency [6] was 19.1 µM (active), the Potency [7] was 2.14 µM (active) and the Potency [8] was 10.7 µM (active).

With COC(=O)c1ccc2c(C(=Nc3ccc(N(C)C(=O)CN4CCN(C)CC4)cc3)c3ccccc3)c(O)[nH]c2c1 the Potency [1] was “inactive”, the Potency [11] was 18.5 µM (active) and the Potency [13] was 3.29 µM (active). The Potency [3] was “inactive”, the Potency [12] was 13.1 µM (active) and the Potency [4] was 8.27 µM (active). For the same compound, the Potency [5] was 26.1 µM (active), the Potency [6] was 16.5 µM (active) and the Potency [8] was 14.7 µM (active). For the same compound, the Potency [10] was “inactive”.

For Nc1ncnc2c1c(-c1cnc3[nH]ccc3c1)nn2C1CCCC1, the Potency [1] was 2.33 µM (active), the Potency [2] was 2.33 µM (active) and the Potency [11] was 1.47 µM (active). For the same compound, the Potency [5] was 2.93 µM (active), the Potency [6] was 0.585 µM (active) and the Potency [7] was 1.85 µM (active). For the same compound, the Potency [8] was 1.85 µM (active), the Potency [9] was 1.87 µM (active) and the Potency [10] was “inactive”.

With CS(=O)(=O)N1CCN(Cc2cc3nc(-c4cccc5[nH]ncc45)nc(N4CCOCC4)c3s2)CC1 the Potency [1] was 21.4 µM (active), the Potency [2] was 15.1 µM (active) and the Potency [11] was 1.35 µM (active). The Potency [4] was 0.851 µM (active), the Potency [5] was 1.07 µM (active) and the Potency [6] was 1.07 µM (active). The Potency [8] was 5.37 µM (active) and the Potency [9] was 4.29 µM (active).

With Cc1cc(Nc2cc(NC(=O)c3c(Cl)cccc3Cl)ccn2)nc(N)n1 the Potency [1] was “inactive”, the Potency [2] was 5.22 µM (active) and the Potency [11] was 0.827 µM (active). For the same compound, the Potency [4] was 0.269 µM (active), the Potency [6] was 24 µM (active) and the Potency [7] was 1.31 µM (active). For the same compound, the Potency [8] was 0.369 µM (active), the Potency [9] was 13.6 µM (active) and the Potency [10] was “inactive”.

With Cc1cc(N2CCOCC2)cc2[nH]c(-c3c(NC[C@@H](O)c4cccc(Cl)c4)cc[nH]c3=O)nc12 the Potency [1] was 0.369 µM (active), the Potency [11] was 0.465 µM (active) and the Potency [13] was 0.329 µM (active). The Potency [12] was 7.37 µM (active), the Potency [4] was 0.657 µM (active) and the Potency [5] was 3.29 µM (active). The Potency [6] was 0.293 µM (active), the Potency [7] was 3.69 µM (active) and the Potency [8] was 3.29 µM (active). For the same compound, the Potency [9] was 3.72 µM (active) and the Potency [14] was “inactive”.

For COc1cccc(Nc2c(C(N)=O)cnc3c(C)cc(S(=O)(=O)c4cccc(C(=O)N(C)C)c4)cc23)c1, the Potency [1] was “inactive”, the Potency [2] was “inactive” and the Potency [11] was 0.512 µM (active). The Potency [12] was “inactive”, the Potency [7] was “inactive” and the Potency [8] was “inactive”. The Potency [9] was “inactive” and the Potency [10] was “inactive”.

In the case of COc1cc2nccc(Oc3ccc(NC(=O)C4(C(=O)Nc5ccc(F)cc5)CC4)cc3)c2cc1OC, the Potency [1] is reported as 1.65 µM (active), the Potency [11] is reported as 18.5 µM (active) and the Potency [3] is reported as “inactive”. For the same compound, the Potency [12] was 23.3 µM (active), the Potency [4] was 26.1 µM (active) and the Potency [7] was 18.5 µM (active). The Potency [8] was 20.8 µM (active).

For CN1CCN(Cc2ccc(NC(=O)Nc3ccc(Oc4cc(NC(=O)C5CC5)ncn4)cc3)cc2C(F)(F)F)CC1, the Potency [1] was 1.65 µM (active), the Potency [2] was 0.369 µM (active) and the Potency [11] was 0.165 µM (active). The Potency [12] was 0.737 µM (active), the Potency [4] was 0.233 µM (active) and the Potency [5] was 0.369 µM (active). For the same compound, the Potency [6] was 2.33 µM (active), the Potency [7] was 0.369 µM (active) and the Potency [8] was 0.585 µM (active). The Potency [9] was 0.743 µM (active) and the Potency [10] was “inactive”.

For CC[C@@H]1C(=O)N(C)c2cnc(Nc3ccc(C(=O)NC4CCC(N5CCN(CC6CC6)CC5)CC4)cc3OC)nc2N1C(C)C (some centres undefined), the Potency [1] was “inactive”, the Potency [2] was “inactive” and the Potency [13] was “inactive”. The Potency [3] was “inactive”, the Potency [12] was “inactive” and the Potency [4] was “inactive”. The Potency [5] was “inactive”, the Potency [6] was “inactive” and the Potency [7] was “inactive”. The Potency [9] was “inactive”.

In the case of Cc1cnc(-c2cnc(NCCNc3ccc(C#N)cn3)nc2-c2ccc(Cl)cc2Cl)[nH]1, the Potency [1] is reported as “inactive”, the Potency [2] is reported as “inactive” and the Potency [3] is reported as “inactive”. For the same compound, the Potency [12] was “inactive”, the Potency [5] was “inactive” and the Potency [6] was “inactive”. The Potency [7] was “inactive” and the Potency [10] was “inactive”.

With Cc1[nH]c2ccccc2c1CCNCc1ccc(C=CC(=O)NO)cc1 the Potency [1] was “inactive”, the Potency [2] was 0.165 µM (active) and the Potency [11] was 0.117 µM (active). The Potency [4] was 0.0041 µM (active), the Potency [15] was “inactive” and the Potency [5] was 0.165 µM (active). For the same compound, the Potency [7] was 0.233 µM (active), the Potency [8] was 0.293 µM (active) and the Potency [9] was 0.469 µM (active). The Potency [10] was “inactive”.
